Experimental data: ChEMBL document CHEMBL4513216, “Probing the Open Global Health Chemical Diversity Library for Multistage-Active Starting Points for Next-Generation Antimalarials” (ACS Infect Dis, 2020)
Out of some 69,000 compounds screened, about 8,600 (12%) showed an effect of 50% or more. This is one part of a sample in which strong results are shown more often than they occur.

What follows are compounds tested on Plasmodium berghei (assay: Screen against P. berghei liver stage (PbLuc), transformed with Luciferase, at 10uM). Settings: tested at 10 uM.
Assay type: functional, HepG2

SMILES	INHIBITION
c1cncc(-c2ccc3c(c2)C2(CCNCC2)CC3)c1	27.5%
CC(C)(C)CC(=O)N1C[C@H]2CCN[C@H]2C1	46.4%
c1ccc2c(N3CCCCC3Cn3cccn3)ncnc2c1 (stereo unspecified)	11.575%
CCc1cc(O)nc(C2CCCN(Cc3ccncc3)C2)n1 (stereo unspecified)	47.1%
CC(=O)c1ccc(CN2CCCC23CCN(c2ccccn2)CC3)cc1	49.9%
CNc1cc(C2CN(CC(=O)N(C)C)CCO2)nc(C)n1 (stereo unspecified)	14.7%
O=C(NCCNC1CCN(c2nccs2)CC1)c1cccs1	55.1%
COC(=O)N1CCC2(CC1)CC(c1ccccc1)CN(C)C2 (stereo unspecified)	39.4%
Cn1cncc1CN1CCCC1c1cncc(Oc2ccc(F)cc2)n1 (stereo unspecified)	67.7%
CC(c1ccco1)N(C(=O)c1cccc(C#N)c1)C1CC1 (stereo unspecified)	-11%
CC[C@@H](C)[C@@H](N)C(=O)Nc1cccc(-c2cnc(N(C)CCO)nc2)c1	8.53%
Cn1c(C2CC2)nc2c1CCN(CC(=O)Nc1nccs1)C2	11.9%
CC(NCC1CCS(=O)(=O)CC1)c1cccc(OC(F)F)c1 (stereo unspecified)	2.97%
Cc1cc2nc(C(C)C)cc(NC(C)c3nncn3C3CCCC3)n2n1 (stereo unspecified)	51.2%
CCc1cc(O)n2nc(C3CCN(C(=O)c4ccncc4)CC3)cc2n1	32.85%
Cc1ccc(C(=O)NCc2ccnc(N3CCN(C)CC3)c2)cn1	38.9%
Fc1ccccc1OCCc1cc(C2CCNC2)n[nH]1 (stereo unspecified)	-14.1%
CC(C)C(NC(=O)Nc1ccc(F)cc1)C(=O)N(C)C (stereo unspecified)	18.7%
CN1C[C@@H](COCC2CC2)[C@H]2CCN(Cc3ccco3)CC[C@H]2C1=O	46.7%
Cn1ccc(CN2CCC(Oc3ccccc3)CC2)cc1=O	25.6%
O=C(CSC1CCc2ccccc2NC1=O)Nc1ccc(CCO)cc1 (stereo unspecified)	-10.8%
Cc1nc(C(=O)N2CCCN(Cc3cnn(C)c3)CC2)ccc1C#N	15.1%
CN(C)c1ccccc1C(=O)N1CCCC(c2cccc(C(=O)O)c2)C1 (stereo unspecified)	33.4%

SMILES	INHIBITION
O=C(c1ccc[nH]1)N1CCc2nnc(Cn3cccn3)n2CC1	43.4%
COC(=O)N1CCc2ccccc2C1C(=O)NCc1nc(C)no1 (stereo unspecified)	43.4%
Cc1cc(C)n(CC(=O)N(C)Cc2csc(-c3cccs3)n2)c(=O)n1	38.5%
Cc1nccc(N[C@H]2CN(C(=O)CN3CCOCC3)C[C@@H]2C(C)C)n1	43.6%
O=C(c1nc(Cc2c[nH]c3ccccc23)no1)N1CCOCC1	29.9%
CC(C)N(CCNC(=O)c1[nH]nc2ccc(I)cc12)C(C)C	58.2%
CCOc1ccc(-c2nc(CN(C)Cc3c(C)noc3C)cs2)cc1	88.5%
CC(=O)N1CCC(C)(c2cc(C(=O)NCC3CC3)nc(C)n2)CC1	9.075%
COC(=O)c1ccc(N2CCN(C(=O)c3ccc(=O)n(C)c3)CC2)cc1	36.9%
COc1ccc(-c2nnc(SC(C)C(=O)NCC(C)C)[nH]2)c(OC)c1 (stereo unspecified)	64%
CCS(=O)(=O)c1ccc2c(c1)OCCCO2	55.9%
Cc1cnc(N2CCc3c(CN(C)Cc4ccco4)cncc3C2)nc1	66.8%
O=S1(=O)c2ccccc2OCC2(CCN(CCO)CC2)CN1CC1CC1	-8.94%
CCc1ccc(NC(=O)N2C[C@@H]3C[C@H](C(=O)NC4CCC4)[C@H](C2)O3)cc1	-50%
CNS(=O)(=O)CC(=O)N(Cc1c(F)cccc1Cl)C1CC1	17.1%
CC(C)CC(=O)NS(=O)(=O)c1ccc2c(c1)OCCCO2	-7.81%
Cc1ccccc1[C@@H]1CN(Cc2c(C)noc2C)C[C@H]1C(=O)O	2.25%
CCCC1CCCN(C(=O)CCn2cccn2)CC1 (stereo unspecified)	30.76%
CCc1nc(NS(=O)(=O)c2ccc(C)cc2Cl)no1	4.74%
COCCOCC(=O)Nc1cc(C)ccc1F	-18.9%
Cc1ccc(C(=O)N2C[C@@H]3CCCO[C@@H]3[C@H](N3CCOCC3)C2)cn1	52.6%
COc1ccc(OC)c(CNCc2c(C)nc3sc(C)cn23)c1	10.8%
Cc1ccc(C)c(S(=O)(=O)NCCC(=O)NCc2ccoc2)c1	-0.514%

SMILES	INHIBITION
O=S(=O)(CCN1CCCCC1Cn1cccn1)c1ccccc1 (stereo unspecified)	25.8%
CN(C)CC1CN(Cc2ccc(F)cc2)Cc2nccn2C1 (stereo unspecified)	24.1%
CCOc1ccc(NC(=O)N2CCOC(C(N)=O)C2)cc1C (stereo unspecified)	-5.08%
Cc1cnn(C2CN(CC(=O)NCCc3c[nH]c4ccccc34)C2)c1	10%
CCC(CNC1CCN(C(C)=O)CC1)Oc1ccccc1Cl (stereo unspecified)	42%
Cc1nnsc1C(=O)NCc1cccnc1N(C)C	51.5%
Cn1ncnc1NCc1ccc(Br)cc1	20.9%
COc1nc2ccccc2cc1CN1CCCC(CNC(C)=O)C1 (stereo unspecified)	21.85%
COCC(=O)NCCCn1nc2ccccn2c1=O	19.7%
CN1[C@H](CO)C[C@H](CNCc2ccc(CO)o2)[C@@H]1c1ccccc1F	28.7%
Cc1cc(CN(C)Cc2ncc(-c3cccs3)o2)no1	1.84%
Cc1ccc(N2CCC3(CCN(C(=O)c4ccsc4)CC3)CC2)nn1	9.63%
COCCN1CCN(Cc2nccs2)[C@H]2CS(=O)(=O)C[C@H]21	55.7%
Cc1ccc(N2CCC3(CCN(Cc4csc(C)n4)CC3)CC2)nn1	58.7%
CCc1[nH]c2c(CNc3cncc(C(=O)OC)n3)cc(C)cc2c1C	45%
CNS(=O)(=O)Cc1ccc(CNC(=O)Nc2cn[nH]c2)cc1	27.9%
CCc1cc(N2CCC(N[C@@H]3CS(=O)(=O)C[C@H]3O)CC2)nc(N(C)C)n1	35.3%
O=C1CC2(CCN(Cc3ncc[nH]3)CC2)CN1Cc1ccc(Cl)cc1	12.4%
CCC(=O)Nc1ncn(Cc2cccnc2)n1	61.2%
Cc1n[nH]c2nc(-c3cc(Br)ccc3O)cc(C(=O)O)c12	4.82%
Cc1cc(C(=O)N2CC[C@@H]3CN(S(C)(=O)=O)CCO[C@@H]3C2)c(C)o1	37%
O=C(Nc1cc(CCC2CCN(CCO)CC2)ccn1)c1ccccn1	52.8%
COC(=O)C1=C(C)N=C2SCC(=O)N2C1c1cnn(C)c1C (stereo unspecified)	22.6%

SMILES	INHIBITION
COCCN(Cc1cccnc1)S(=O)(=O)c1cccc(F)c1F	29.4%
COCC(=O)NCc1cc(=O)n2c(n1)CN(CC1CC1)CCC2	26.7%
CC(Nc1ccc(C(F)(F)F)cc1C#N)c1cccc(S(N)(=O)=O)c1 (stereo unspecified)	28.6%
O=C(CN(Cc1ccccc1)CC1CCOCC1)Nc1nccs1	-1.53%
CC1CCN(Cc2c(C(C)C)[nH]c3ncccc23)CC1	8.12%
O=C(CC1CC1)N[C@@H]1CN(Cc2ccc(F)cc2)C[C@@H]2CCCO[C@@H]21	-6.23%
COC(=O)CCNC(=O)c1ccc(OCc2ccccc2)nc1	-8.91%
CS(=O)(=O)N1CCCC12CCCN(C(=O)c1ccc3c(c1)OCO3)C2 (stereo unspecified)	-1.15%
COC[C@]1(O)CCN(Cc2ccc(N(C)C)nc2)CC1(C)C	22.6%
CC(=O)N1CCCC(C(=O)N2CCN(c3cnn(C)c(=O)c3)CC2)C1 (stereo unspecified)	16.6%
NC(=O)C1CCN(c2cncc(-n3cccn3)n2)CC1	48.3%
Cn1c2ncccc2c(=O)n1CC(=O)NCCc1c(F)cccc1F	39.6%
Cc1cc2nc(SCC(=O)N3CCCC3)n(Cc3ccco3)c(O)c-2n1	34.2%
CCC[C@H]1CN(CCS(C)(=O)=O)C[C@@H]1NC(=O)c1ccccc1F	-30.2%
O[C@H]1COCCN(Cc2cccc(C(F)(F)F)c2)C1	-4.82%
CN(CCCc1cc(-c2ccc(F)cc2)n(C)n1)CC(N)=O	-65.6%
O=C(NCCc1ccncc1)c1cccc(S(=O)(=O)N[C@@H]2CCNC2)c1	-16.1%
CN(C)Cc1cc(-c2nccn2CCc2cccnc2)ccc1O	31.3%
Cc1ccc2c(c1)C(=O)NCC1(CCN(C(=O)c3scnc3C)CC1)O2	15.9%
CC(O)(CN1CCC(O)CC1)c1cccc(C(F)(F)F)c1 (stereo unspecified)	-37.7%
Cc1nc(CC(=O)N2CCCN(c3ccc(C#N)cc3)CC2)cs1	-11.8%
CCC(C)(CC(=O)O)NC(=O)Cc1ccccc1F (stereo unspecified)	64.2%
Cc1nc(C2CCCN2CC(=O)NCCOc2ccccc2)no1 (stereo unspecified)	50.4%

SMILES	INHIBITION
COc1ccc2c(c1)C(C(=O)NCCCN1CCN(C)CC1)CC(=O)N2 (stereo unspecified)	26%
CCc1ccc(N2CCC(NS(=O)(=O)N(CC)CC)CC2)cc1	53.4%
OC(CN1CCC(c2ccn[nH]2)CC1)c1ccc(F)cc1 (stereo unspecified)	-12.2%
Cc1ccc(C(=O)N2CC[C@@H](N(C)C)[C@@H]2Cc2cnn(C)c2)cn1	15.9%
CCCNC(=O)Cn1c(-n2nc(C)cc2C)nc(CCC)cc1=O	54.2%
COCCN1CCCC(CN(C)c2nc3c(s2)c(C)nn3C)C1 (stereo unspecified)	3.96%
CC(C)N(CC(N)=O)C(=O)c1cc(F)ccc1N1CCN(C)CC1	1.74%
Cc1ccc(NCc2cc(C#N)ccc2F)cc1-n1nnnc1C	-3.83%
Clc1cc(N2CCN3CCCCC3C2)nc2[nH]ccc12 (stereo unspecified)	72.2%
O=C(c1ccco1)N1CC[C@H]2[C@H]1CCN2S(=O)(=O)C1CC1	58.7%
COCCN1CC(=O)N(C(C)C)C(C)(C)C1	-1.3%
CCCc1nnc(NC(C)c2ccc(F)cc2)o1 (stereo unspecified)	8.48%
CCOc1ccc2nc(CN3CCC(CN)C3)ccc2c1 (stereo unspecified)	57.5%
CC(=O)NC1CCCN(C(=O)NCc2cccnc2)C1 (stereo unspecified)	-51.5%
CCC(NC(=O)C(C)(C)C)c1ccccc1C (stereo unspecified)	32.9%
CN(C)Cc1cnc(C2CCN(C(=O)c3cccc(F)c3)C2)[nH]1 (stereo unspecified)	41.7%
CN(Cc1cc(C2CC2)on1)C(=O)C(c1cccnc1)N1CCCC1 (stereo unspecified)	48.9%
Cn1ccc(C(=O)N2CCCC(Cc3cccc4ncccc34)C2)n1 (stereo unspecified)	75.1%
O=C(c1cc[nH]n1)N(Cc1ccc(F)cc1)CC1CC1	-24%
